Reference: the supplement of paper PMC11732987, “Enantioselective OTUD7B fragment discovery through chemoproteomics screening and high-throughput optimisation” (Communications Chemistry, 2025)

Tests used:
Assay in all cases: log2 ratio of Biotin-Ahx-Ub-VS probe labelling (fragment/DMSO); higher = less target engagement (more negative = stronger competition), active = hit call of the paper (q ≤ 0.05, log2 ratio ≤ -1)
Conditions in all cases: compound concentration: 200 uM; treatment time: 3 h
USP42 = target: T1, USP42 (UniProt Q9H9J4)
T1 sequence (whole entry): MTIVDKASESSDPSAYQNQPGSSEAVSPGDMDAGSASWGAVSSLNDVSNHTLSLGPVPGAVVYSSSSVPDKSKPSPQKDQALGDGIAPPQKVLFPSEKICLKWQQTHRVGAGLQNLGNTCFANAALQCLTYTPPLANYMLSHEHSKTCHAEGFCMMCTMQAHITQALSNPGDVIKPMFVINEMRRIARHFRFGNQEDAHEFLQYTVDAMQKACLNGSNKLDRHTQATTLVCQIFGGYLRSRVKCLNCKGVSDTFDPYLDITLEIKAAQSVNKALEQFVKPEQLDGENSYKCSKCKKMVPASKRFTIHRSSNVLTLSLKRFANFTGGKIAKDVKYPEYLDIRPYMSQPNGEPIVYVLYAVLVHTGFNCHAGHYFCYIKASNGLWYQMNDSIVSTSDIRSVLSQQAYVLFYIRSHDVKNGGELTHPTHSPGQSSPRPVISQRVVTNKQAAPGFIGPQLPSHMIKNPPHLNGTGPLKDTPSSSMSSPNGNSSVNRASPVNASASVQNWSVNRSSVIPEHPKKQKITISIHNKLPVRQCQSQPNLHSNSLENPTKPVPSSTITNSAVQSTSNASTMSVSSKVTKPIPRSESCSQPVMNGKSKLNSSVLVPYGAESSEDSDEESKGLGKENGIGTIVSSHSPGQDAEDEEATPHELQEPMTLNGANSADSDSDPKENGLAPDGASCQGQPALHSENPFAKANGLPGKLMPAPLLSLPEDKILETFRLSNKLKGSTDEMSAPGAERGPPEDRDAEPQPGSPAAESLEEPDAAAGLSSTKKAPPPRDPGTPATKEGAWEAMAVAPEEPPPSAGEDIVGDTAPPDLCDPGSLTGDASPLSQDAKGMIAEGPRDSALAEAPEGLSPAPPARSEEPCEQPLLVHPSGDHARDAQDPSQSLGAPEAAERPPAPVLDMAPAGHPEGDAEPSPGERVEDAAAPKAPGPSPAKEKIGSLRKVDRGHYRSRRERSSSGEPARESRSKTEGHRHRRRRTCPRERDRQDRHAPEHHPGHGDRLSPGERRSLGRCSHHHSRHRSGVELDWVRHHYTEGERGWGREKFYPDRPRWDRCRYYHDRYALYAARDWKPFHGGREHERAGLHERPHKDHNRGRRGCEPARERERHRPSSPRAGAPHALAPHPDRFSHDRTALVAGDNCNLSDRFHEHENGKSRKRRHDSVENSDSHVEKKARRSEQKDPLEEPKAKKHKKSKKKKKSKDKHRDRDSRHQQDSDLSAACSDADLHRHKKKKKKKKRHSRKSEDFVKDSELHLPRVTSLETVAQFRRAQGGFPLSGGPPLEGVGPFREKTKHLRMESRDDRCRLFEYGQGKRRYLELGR
Method in brief: (§1)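 Fragment (200 µM) or vehicle was incubated for 3 h with triplicate HEK293T lysate samples of 495 µg, which were then treated with Biotin-Ahx-Ub-VS at 0.5 µM final for 1 h. Labelled DUBs were enriched on NeutrAvidin, digested with LysC and trypsin, and analysed by diaPASEF LC-MS/MS. Values are average log2 fragment/vehicle ratios from an unpaired t-test on global-median-normalised Spectronaut label-free quantities, using proteins with ≥2 unique peptides.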

USP46 = USP46 (UniProt P62068)
USP46, sequence (P62068 whole entry): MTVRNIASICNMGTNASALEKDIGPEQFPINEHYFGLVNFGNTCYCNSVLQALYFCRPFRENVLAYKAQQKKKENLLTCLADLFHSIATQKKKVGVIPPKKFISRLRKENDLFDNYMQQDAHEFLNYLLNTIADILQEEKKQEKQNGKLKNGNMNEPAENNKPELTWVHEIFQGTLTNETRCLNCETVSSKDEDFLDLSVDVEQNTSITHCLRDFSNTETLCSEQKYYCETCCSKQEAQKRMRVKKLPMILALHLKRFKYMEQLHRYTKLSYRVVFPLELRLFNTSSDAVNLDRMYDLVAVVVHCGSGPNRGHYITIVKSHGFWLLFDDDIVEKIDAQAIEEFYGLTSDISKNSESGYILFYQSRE
Method in brief: as §1

USP47 = target: T2, USP47 (UniProt Q96K76)
T2 sequence (whole entry): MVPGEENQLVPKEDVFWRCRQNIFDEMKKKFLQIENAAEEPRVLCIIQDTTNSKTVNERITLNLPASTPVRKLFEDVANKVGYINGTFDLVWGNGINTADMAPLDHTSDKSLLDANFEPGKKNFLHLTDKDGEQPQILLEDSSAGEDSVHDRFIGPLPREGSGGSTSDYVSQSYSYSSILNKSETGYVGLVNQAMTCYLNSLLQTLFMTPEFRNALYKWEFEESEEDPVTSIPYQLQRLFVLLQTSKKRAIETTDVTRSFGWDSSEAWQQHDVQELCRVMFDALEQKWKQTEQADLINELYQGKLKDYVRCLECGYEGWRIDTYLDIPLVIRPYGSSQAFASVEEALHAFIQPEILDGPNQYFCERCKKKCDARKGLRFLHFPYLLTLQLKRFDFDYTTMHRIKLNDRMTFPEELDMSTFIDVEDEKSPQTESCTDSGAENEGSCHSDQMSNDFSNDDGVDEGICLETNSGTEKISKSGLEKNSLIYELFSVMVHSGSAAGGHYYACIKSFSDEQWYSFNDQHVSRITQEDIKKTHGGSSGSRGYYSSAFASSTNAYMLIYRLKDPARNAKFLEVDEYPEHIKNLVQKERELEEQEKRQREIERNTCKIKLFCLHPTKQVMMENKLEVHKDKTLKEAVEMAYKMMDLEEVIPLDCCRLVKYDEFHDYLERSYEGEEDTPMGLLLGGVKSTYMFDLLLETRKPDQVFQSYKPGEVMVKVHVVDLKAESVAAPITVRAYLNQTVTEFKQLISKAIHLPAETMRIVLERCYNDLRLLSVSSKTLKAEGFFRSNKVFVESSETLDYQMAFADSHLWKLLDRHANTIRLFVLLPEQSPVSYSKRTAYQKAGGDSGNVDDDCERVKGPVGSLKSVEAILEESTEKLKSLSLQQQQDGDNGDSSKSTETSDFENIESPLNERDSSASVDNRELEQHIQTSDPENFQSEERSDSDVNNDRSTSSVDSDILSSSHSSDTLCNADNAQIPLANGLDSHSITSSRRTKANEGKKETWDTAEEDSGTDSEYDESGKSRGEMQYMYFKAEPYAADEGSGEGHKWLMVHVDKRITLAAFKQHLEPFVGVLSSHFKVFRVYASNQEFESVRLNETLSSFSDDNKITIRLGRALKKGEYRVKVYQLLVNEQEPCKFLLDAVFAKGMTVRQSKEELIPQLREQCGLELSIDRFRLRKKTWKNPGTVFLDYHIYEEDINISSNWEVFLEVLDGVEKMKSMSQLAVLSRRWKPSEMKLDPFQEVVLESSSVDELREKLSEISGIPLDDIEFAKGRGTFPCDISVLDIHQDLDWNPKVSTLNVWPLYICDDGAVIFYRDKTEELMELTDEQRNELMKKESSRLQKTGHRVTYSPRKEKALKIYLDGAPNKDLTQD
Method in brief: as §1

USP48 = target: T3, USP48 (UniProt Q86UV5)
T3 sequence (whole entry): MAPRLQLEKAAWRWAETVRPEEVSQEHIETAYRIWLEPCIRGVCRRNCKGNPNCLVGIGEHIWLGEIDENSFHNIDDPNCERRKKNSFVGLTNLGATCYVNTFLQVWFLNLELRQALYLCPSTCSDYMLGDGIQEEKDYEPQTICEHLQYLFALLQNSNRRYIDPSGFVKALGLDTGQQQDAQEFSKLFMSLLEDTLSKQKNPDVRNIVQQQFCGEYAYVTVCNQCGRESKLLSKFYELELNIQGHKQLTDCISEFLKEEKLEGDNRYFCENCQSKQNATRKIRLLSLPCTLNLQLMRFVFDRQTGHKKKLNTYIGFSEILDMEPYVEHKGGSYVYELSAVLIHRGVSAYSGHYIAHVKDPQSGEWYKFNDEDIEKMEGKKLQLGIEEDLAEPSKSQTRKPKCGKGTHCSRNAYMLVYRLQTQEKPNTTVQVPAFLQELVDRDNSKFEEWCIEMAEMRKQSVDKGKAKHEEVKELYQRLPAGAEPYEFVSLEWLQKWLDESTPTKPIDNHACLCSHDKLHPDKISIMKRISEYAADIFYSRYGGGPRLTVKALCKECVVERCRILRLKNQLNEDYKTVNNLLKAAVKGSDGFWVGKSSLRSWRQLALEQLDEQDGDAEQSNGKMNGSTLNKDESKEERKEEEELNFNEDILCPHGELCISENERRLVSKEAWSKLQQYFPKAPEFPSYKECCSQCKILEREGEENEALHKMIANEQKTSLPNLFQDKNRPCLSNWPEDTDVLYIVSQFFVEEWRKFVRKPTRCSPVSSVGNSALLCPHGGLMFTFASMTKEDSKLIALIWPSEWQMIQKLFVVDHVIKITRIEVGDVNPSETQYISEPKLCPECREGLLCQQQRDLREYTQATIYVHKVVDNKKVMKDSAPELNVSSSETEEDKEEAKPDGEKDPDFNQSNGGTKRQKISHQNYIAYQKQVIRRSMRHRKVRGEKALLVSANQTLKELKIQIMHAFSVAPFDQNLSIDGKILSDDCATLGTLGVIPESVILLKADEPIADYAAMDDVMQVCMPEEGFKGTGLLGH
Method in brief: as §1

USP5 = target: T4, USP5 (UniProt P45974)
T4 sequence (whole entry): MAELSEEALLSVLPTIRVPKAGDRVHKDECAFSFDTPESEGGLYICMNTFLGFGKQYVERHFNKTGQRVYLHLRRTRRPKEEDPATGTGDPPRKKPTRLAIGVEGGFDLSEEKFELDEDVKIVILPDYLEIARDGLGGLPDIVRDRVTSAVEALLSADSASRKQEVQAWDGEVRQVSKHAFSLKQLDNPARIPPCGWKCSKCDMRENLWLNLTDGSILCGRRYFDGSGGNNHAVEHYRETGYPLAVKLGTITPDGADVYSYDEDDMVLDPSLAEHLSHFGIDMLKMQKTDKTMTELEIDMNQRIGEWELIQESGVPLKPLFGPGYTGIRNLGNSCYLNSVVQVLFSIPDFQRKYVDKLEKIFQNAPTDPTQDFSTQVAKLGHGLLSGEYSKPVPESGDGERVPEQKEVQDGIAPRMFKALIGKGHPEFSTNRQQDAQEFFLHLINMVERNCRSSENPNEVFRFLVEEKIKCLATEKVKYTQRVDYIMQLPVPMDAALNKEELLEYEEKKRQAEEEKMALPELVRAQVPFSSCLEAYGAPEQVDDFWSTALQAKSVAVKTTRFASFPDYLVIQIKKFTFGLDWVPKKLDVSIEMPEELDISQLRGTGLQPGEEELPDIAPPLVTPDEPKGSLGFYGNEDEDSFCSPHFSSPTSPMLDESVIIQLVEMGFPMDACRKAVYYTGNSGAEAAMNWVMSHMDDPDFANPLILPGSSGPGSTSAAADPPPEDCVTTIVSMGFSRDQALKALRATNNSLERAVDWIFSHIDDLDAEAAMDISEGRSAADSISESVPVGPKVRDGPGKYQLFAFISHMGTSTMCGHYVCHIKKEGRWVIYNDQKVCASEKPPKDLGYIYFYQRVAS
Method in brief: as §1

USP54 = USP54 (UniProt Q70EL1)
USP54, sequence (Q70EL1 whole entry): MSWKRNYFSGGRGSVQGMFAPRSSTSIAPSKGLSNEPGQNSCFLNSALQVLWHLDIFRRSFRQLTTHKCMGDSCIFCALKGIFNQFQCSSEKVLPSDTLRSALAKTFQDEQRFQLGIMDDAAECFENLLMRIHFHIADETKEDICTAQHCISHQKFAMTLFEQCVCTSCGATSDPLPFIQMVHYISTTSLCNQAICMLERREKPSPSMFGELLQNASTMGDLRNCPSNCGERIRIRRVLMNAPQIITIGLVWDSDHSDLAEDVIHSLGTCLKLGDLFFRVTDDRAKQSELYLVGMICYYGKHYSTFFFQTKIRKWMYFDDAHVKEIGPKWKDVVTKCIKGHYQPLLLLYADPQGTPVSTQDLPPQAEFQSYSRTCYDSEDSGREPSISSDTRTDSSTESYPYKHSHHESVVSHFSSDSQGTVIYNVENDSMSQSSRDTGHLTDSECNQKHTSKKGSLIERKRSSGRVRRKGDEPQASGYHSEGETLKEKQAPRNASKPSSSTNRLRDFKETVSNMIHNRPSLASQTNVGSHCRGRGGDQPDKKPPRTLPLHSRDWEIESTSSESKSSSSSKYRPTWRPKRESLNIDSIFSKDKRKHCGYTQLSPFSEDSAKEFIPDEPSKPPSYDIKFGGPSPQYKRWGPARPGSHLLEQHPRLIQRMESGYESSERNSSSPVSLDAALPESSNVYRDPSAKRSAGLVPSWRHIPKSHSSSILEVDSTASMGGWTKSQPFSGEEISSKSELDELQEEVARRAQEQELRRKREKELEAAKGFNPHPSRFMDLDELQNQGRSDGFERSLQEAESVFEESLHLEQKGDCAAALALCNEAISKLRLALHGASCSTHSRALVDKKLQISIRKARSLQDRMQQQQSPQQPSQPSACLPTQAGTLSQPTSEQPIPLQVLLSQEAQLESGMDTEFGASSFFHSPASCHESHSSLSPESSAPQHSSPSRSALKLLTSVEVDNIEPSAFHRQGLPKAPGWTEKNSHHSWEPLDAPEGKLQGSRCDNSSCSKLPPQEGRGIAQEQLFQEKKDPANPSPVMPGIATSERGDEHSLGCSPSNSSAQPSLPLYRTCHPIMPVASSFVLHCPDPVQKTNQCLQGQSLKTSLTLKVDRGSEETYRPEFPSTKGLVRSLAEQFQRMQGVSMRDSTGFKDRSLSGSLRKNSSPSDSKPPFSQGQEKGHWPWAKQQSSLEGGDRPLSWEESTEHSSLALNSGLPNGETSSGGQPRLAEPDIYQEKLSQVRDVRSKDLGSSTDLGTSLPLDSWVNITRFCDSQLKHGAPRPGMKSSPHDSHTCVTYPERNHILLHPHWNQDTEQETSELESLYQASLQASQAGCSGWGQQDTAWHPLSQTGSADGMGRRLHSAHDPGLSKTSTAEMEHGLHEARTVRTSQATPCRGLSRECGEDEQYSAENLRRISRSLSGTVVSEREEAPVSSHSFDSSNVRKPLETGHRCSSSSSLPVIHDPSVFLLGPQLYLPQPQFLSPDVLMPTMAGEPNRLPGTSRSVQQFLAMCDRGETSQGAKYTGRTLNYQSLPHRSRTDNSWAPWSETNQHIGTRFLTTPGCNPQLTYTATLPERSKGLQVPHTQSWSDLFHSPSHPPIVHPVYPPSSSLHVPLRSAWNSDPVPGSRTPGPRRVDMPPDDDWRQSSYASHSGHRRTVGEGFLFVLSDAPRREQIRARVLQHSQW
Method in brief: as §1

USP7 = USP7 (UniProt Q93009)
USP7, sequence (Q93009 whole entry, looked up): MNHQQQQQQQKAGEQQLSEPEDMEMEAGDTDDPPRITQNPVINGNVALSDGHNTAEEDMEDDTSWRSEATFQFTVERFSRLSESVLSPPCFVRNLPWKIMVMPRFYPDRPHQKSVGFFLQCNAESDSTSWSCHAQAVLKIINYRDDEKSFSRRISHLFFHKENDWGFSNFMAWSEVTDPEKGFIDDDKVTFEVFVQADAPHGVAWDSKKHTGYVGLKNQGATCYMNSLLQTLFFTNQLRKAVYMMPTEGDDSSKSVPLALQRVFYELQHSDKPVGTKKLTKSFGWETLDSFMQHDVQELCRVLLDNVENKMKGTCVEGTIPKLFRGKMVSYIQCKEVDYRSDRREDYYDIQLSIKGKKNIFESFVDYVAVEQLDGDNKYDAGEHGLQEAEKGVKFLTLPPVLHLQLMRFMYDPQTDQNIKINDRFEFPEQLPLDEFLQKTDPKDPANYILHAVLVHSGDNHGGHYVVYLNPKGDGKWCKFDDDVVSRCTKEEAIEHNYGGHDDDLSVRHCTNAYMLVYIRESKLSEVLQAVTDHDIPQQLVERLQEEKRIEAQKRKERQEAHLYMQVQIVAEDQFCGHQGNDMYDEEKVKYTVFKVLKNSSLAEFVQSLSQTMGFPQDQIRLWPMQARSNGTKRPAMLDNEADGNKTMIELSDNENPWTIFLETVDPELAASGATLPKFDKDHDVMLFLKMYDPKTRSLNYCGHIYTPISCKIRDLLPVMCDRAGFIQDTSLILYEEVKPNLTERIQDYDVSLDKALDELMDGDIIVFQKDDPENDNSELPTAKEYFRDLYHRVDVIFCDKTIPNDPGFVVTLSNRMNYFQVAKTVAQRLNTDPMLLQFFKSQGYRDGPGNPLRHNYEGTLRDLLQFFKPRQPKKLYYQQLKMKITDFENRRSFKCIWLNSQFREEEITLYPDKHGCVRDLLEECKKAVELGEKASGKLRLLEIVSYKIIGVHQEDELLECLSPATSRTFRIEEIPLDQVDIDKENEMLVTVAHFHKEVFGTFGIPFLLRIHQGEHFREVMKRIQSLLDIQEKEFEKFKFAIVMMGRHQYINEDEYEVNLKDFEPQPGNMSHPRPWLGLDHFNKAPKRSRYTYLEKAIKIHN
Method in brief: as §1

USP8 = target: T5, USP8 (UniProt P40818)
T5 sequence (whole entry): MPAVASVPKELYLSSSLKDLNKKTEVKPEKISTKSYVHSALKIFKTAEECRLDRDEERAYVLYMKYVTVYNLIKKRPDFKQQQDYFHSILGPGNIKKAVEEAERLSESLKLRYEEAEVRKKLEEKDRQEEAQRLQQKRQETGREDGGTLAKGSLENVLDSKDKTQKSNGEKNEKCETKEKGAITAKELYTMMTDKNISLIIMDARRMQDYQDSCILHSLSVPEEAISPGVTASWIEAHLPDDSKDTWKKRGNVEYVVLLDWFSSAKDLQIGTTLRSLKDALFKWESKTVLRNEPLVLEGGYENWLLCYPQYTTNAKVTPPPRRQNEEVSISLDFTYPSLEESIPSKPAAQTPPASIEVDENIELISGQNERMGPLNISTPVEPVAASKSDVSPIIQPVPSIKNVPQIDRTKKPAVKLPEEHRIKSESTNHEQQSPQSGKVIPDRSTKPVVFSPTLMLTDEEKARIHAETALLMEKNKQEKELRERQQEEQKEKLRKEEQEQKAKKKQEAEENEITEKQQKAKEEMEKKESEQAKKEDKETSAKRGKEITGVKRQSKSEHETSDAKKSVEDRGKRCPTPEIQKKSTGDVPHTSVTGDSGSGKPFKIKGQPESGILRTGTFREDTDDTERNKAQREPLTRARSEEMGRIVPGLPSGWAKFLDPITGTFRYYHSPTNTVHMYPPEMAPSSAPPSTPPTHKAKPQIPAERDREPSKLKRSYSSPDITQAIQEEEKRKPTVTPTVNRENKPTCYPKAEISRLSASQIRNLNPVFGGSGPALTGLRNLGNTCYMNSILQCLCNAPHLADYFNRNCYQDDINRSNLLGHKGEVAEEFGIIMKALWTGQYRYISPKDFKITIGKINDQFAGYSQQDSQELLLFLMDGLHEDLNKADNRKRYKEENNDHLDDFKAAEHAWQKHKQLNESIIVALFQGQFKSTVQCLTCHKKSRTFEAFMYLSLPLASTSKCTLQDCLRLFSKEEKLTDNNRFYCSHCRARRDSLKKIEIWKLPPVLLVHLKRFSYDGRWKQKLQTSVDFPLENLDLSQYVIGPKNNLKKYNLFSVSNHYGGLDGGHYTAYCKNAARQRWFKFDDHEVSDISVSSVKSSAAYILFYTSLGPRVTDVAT
Method in brief: as §1

Measured: log2 ratio of Biotin-Ahx-Ub-VS probe labelling

O=C(CCl)Nc1ccc(F)cc1Cl
inactive: USP42 0.367 | USP46 -0.157 | USP48 -0.144 | USP5 -0.28 | USP54 0.679 | USP7 -0.395 | USP8 -0.165
active: USP47 -1.41
